The results in this text go back to PubChem BioAssay (NCI).

Holding throughout (assay): NCI-60 one-dose screen, 48 h (100 = growth as untreated, 0 = no growth, -100 = all killed)
Details in all cases: 10 µM

For assay [1], the system named is NCI-H23 lung.
Assay [2] concerns NCI-H226 lung.
Assay [3] deals with NCI-H322M lung.
The test system of assay [4] is NCI-H460 lung.
For assay [5], the system named is HOP-92 NSCLC.
In assay [6] the test system is NCI-H522 lung.
Assay [7] has as its system A549/ATCC NSCLC.
Assay [8] concerns 786-0 renal.
The subject of assay [9] is COLO 205 colon.
Assay [10] deals with HOP-62 NSCLC.

Each structure is given as a SMILES string. The panel holds about 83,000 compounds, 20% with a hit somewhere; the sample as a whole holds those more often.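 Plates (96-well) were seeded with cells, treated with compound at one concentration, and incubated for 48 hours before percent growth was determined.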 A number with no mark means an inactive call. Calls of active or inactive are those of the source. Rule for the calls: active = growth percent below 10; inactive = the rest.

Take `CC(=O)Nc1ccc(Sc2ccc(NC(C)=O)cc2)cc1`: the growth is 94.1% in assay [1]; 101% in [2]; 110% in assay [3]; 105% in [4]; 83.1% in assay [5]; 75.7% in assay [6]. Further, the growth is 80% in assay [7], 94% in assay [8] and 101% in assay [9].
As to `O=C(Nc1cccc(-c2nc3ccccc3[nH]2)c1)c1cccc(NC(=O)c2ccco2)c1`, the growth is 98% in [1]; 90.1% in [2]; 94.1% in [3]; 91.6% in [4]; 38.8% in [5]; 98.5% in [6]. The growth is 82.7% in [7], 67% in assay [8] and 31.4% in assay [9].
Consider `COc1cc(C(c2c[nH]c3ccccc23)N2CCCC2)ccc1OCc1ccccc1` (stereo not given), for which the growth in assay [1] is 82%; in [2] it was 80.1%; in assay [3], 72.7%; in assay [4], 98.9%; in [5], 12.7%; in assay [6], 71.1%. Also, the growth in [7] is 94.5%; in assay [8], 87.4%; in assay [9], 104%.
On to `COc1cc(-c2c(C#N)c(N)n3c(nc4ccccc43)c2C#N)cc(Br)c1OC`, for which the growth is 59.2% in assay [1]; 27.8% in assay [2]; 70.9% in assay [3]; 74.5% in assay [10]; 28.4% in [4]; -20.7% (active) in assay [5]. In addition, the growth was 39.8% in assay [6], 22.2% in [8] and 55.1% in [9].
For the compound `COc1ccc(C2CC(c3ccc(-c4ccccc4)cc3)=NN2c2ccc(S(N)(=O)=O)cc2)cc1` (stereo not given), the growth is 80.9% in [1]; 74.9% in assay [2]; 68.5% in assay [3]; 41.9% in [4]; 35.6% in [5]; 40.3% in [6]. Moreover, the growth in assay [7] was 47.3%; in assay [8], 92.1%; in [9] it was 83.8%.
Regarding `FC(F)(F)c1ccc(-c2cnc(Br)nc2NC2CCCCCC2)cc1`, the growth in assay [1] was 33.1%; in assay [2] it was 53.1%; in [3] it was 78.2%; in [4], 28.6%; in assay [5], -21.4% (active); in assay [6], 7.77% (active). In addition, the figures for the growth in [8] and in [9] were 54.6% and 25.1%, respectively.
As to `COc1ccc(Cn2cc3c(c2-c2cc(OC)c(OC)c(OC)c2)CCc2cnoc2-3)cc1N`, the growth in [1] is 15.8%; in assay [2], 12.7%; in assay [3], 14.9%; in assay [10], 47.4%; in assay [4], -9.29% (active); in assay [5] it was 80.8%. The growth in assay [6] was 32.3%; in [8], 15.8%; in assay [9] it was -29.1% (active).
Regarding `O=C1/C(=C/c2cccs2)CCC/C1=C\c1cccs1`, the growth in assay [1] is 81.5%; in assay [2], 80.9%; in assay [3] it was 85.3%; in assay [10], 96.7%; in assay [4] it was 92.1%; in assay [5] it was 66%. For the same compound, the growth in assay [6] is 76.7%; in assay [8], 108%; in assay [9], 117%.
Take `NC(=O)C12C(=O)NC(=O)C1(C(=O)O)C21CCCC1` (stereo not given): the growth was 109% in assay [1]; 110% in [2]; 104% in assay [3]; 117% in assay [4]; 102% in assay [5]; 111% in [6]. Moreover, the growth in assay [7] was 99%; in assay [8], 101%; in assay [9], 115%.
`Cc1ccc(/C(CS(=O)(=O)c2ccc(C)cc2)=N\O)cc1`: the growth in [1] was 99.9%; in [3], 104%; in [10], 111%; in assay [4], 106%; in assay [5], 87.4%; in [6] it was 97%. Further, the growth in assay [7] was 94.6%; in assay [8], 102%; in assay [9], 118%.
As for `COc1ccc(-c2nc(SCC(=O)c3ccc(Br)cc3)[nH]c(=O)c2C#N)cc1`, the growth in assay [1] is 106%; in assay [3], 97.3%; in assay [10], 101%; in assay [4], 108%; in assay [5] it was 85.9%; in [6], 95.4%. Also, the growth in [7] was 99.6%; in assay [8] it was 89.9%; in assay [9] it was 119%.
For the compound `Nc1cc2c(cc1Cl)-c1ccc(Cl)cc1C2=O`, the growth in [1] was 98.3%; in [3], 103%; in assay [10] it was 90.2%; in [4] it was 96.6%; in [5] it was 78.1%; in [6] it was 90.3%. The growth is 103% in [8] and 95.1% in assay [9].
Turning to `COc1ccc(-c2nnc(N3CCN(C(=O)CN4CCN(c5ccc(Cl)cc5)CC4)CC3)nc2-c2ccc(OC)cc2)cc1`, the growth in assay [2] was 73.6%; in assay [3], 92.7%; in assay [10], 88.4%; in assay [4], 46.8%; in assay [5], 80.3%; in assay [6], 69.8%. Also, the growth is 58.8% in assay [7], 70.8% in assay [8] and 59.2% in [9].
`CC(CNC(Cc1ccccc1)c1ccccc1)NC(Cc1ccccc1)c1ccccc1` (stereo not given): the growth in assay [1] is 30.3%; in [3] it was 77.7%; in assay [10] it was 39.9%; in [4], 8.03% (active); in assay [5] it was -0.172% (active); in assay [6] it was 9.37% (active). The growth in assay [7] was 46.8%; in assay [8], 50.2%; in assay [9], 9.3% (active).
For `CC(C)c1[nH]nc2c(NCc3ccc(-c4ccccn4)cc3)nc(SCCN)nc12`, the growth in assay [1] is -34.8% (active); in assay [3] it was 10.3%; in assay [10], -15.3% (active); in assay [4], 3.31% (active); in assay [5], -11.1% (active); in assay [6] it was -54.8% (active). In addition, the growth in assay [7] was 6.81% (active); in assay [8], 6.26% (active); in [9], -48.2% (active).
Turning to `COC(=O)[C@]12CC[C@@H](C)[C@H](C)[C@@H]1C1=CC[C@@H]3[C@@]4(C)C[C@@H](O)[C@H](O)[C@@](C)(CO)[C@@H]4[C@H](O)C[C@@]3(C)[C@]1(C)CC2`, the growth in assay [1] was -50% (active); in assay [3] it was -29% (active); in assay [10], -59.5% (active); in assay [4], -72.5% (active); in assay [5] it was -56% (active); in [6], -78.9% (active). Besides, the growth in [7] was -62.3% (active); in [8], -65.1% (active); in [9] it was -87.5% (active).
Regarding `CN(C1c2ccccc2Oc2ccccc21)S(=O)(=O)c1cc(Cl)ccc1Cl`, the growth is 69.8% in assay [1]; 78.4% in [3]; 48.6% in [10]; 34.5% in assay [4]; 34.8% in [5]; 3.68% (active) in assay [6]. Moreover, the figures for the growth in [7], in assay [8] and in assay [9] were 52.4%, 64.1% and 53%, respectively.
Take `Cc1ccc(S(=O)(=O)Oc2ccccc2-c2ccccc2)cc1`: the growth was 47.2% in assay [1]; 47.9% in assay [3]; 42% in assay [10]; 9.27% (active) in [4]; 33% in [5]; 15% in [6]. The values for the growth in [7], in assay [8] and in assay [9] were 42.4%, 38.4% and 8.93% (active), respectively.
Consider `CC[C@@]1(C(N)=O)CC2C=CC1C2` (stereo not given in full), for which the growth is 110% in assay [1]; 142% in [3]; 122% in [4]; 97.2% in [5]; 101% in [6]; 107% in assay [7]. Further, the growth is 98.9% in [8] and 114% in [9].
For the compound `Nc1c(C(=O)NC2CCCCC2)sc2nc3c(cc12)C(=O)CCC3`, the growth in assay [1] is 98.7%; in assay [3], 105%; in [10], 120%; in assay [4], 103%; in assay [5], 82.9%; in [6], 98.6%. In addition, the figures for the growth in [7], in [8] and in [9] were 84.5%, 99.5% and 116%, respectively.
With `NS(=O)(=O)c1ccc(N2N=C(c3ccc(-c4ccccc4)cc3)CC2c2ccc(Cl)cc2)cc1` (stereo not given), the growth in assay [1] was 85.9%; in [3], 87.6%; in [10], 90.8%; in assay [4], 70.1%; in [5], 78.4%; in assay [6], 75.1%. Further, the growth in [7] was 64.1%; in [8], 95.9%; in assay [9], 103%.
Regarding `CCOc1nc(-c2ccccc2)cc2c(O)c(C(=O)NCCCO)[nH]c(=O)c12`, the growth in [1] was 103%; in assay [3], 106%; in [10], 91.1%; in assay [4], 110%; in assay [5] it was 66%; in [6], 77.4%. Also, the growth was 106% in [8] and 118% in [9].
For the compound `CCCc1ccnc(NS(=O)(=O)c2ccc(N)cc2)n1`, the growth is 62.8% in assay [1]; 103% in assay [3]; 105% in assay [10]; 95.4% in assay [4]; 93.1% in assay [5]; 56.6% in assay [6]. Besides, the results for the growth in assay [7], in [8] and in assay [9] were 79.3%, 90.3% and 37.8%, respectively.
As to `C[n+]1c(/C=C/c2c[nH]c3ccccc23)ccc2ccccc21`, the growth is 71.5% in [1]; 69.8% in assay [3]; 75.4% in assay [10]; 34.5% in assay [4]; 37.9% in [5]; 53.4% in assay [6]. In addition, the results for the growth in assay [7], in assay [8] and in assay [9] were 46.6%, 82.9% and 45.8%, respectively.
Turning to `COc1ccc(/C=C2\SC(=S)N(CCCN3CCOCC3)C2=O)c(OC)c1`, the growth is 98.9% in [1]; 111% in assay [3]; 125% in [10]; 105% in assay [4]; 87.1% in assay [5]; 79.7% in [6]. The results for the growth in assay [7], in assay [8] and in assay [9] were 102%, 106% and 108%, respectively.
On to `C/C(=N\NC(=O)c1sc(=S)n(C)c1N)c1cc2ccccc2o1`, for which the growth in assay [1] is 71.6%; in [3] it was 45.4%; in assay [10], 69.4%; in assay [4], 37.2%; in [5], 58.8%; in [6], 36.2%. Further, the growth in assay [7] is 45.4%; in [8] it was 57.3%; in [9] it was 107%.
Take `Cc1nnc2c3nnc(-c4ccc(Cl)cc4)n3c3ccccc3n12`: the growth was 103% in assay [1]; 86.4% in assay [3]; 93.4% in assay [10]; 103% in [4]; 79.5% in assay [5]; 86.6% in [6]. Moreover, the growth was 96.8% in assay [7], 97.2% in assay [8] and 111% in [9].
In the case of `CCn1nc(-c2ccccn2)c2cccnc2c1=S`, the growth in assay [2] is 93.8%; in assay [3], 87.3%; in assay [10] it was 98%; in assay [4], 53.7%; in assay [5] it was 73.4%; in [6] it was 70.5%. Also, the growth was 44.8% in assay [7], 106% in assay [8] and 30.9% in [9].
For the compound `O=C(NNC(=O)c1ccncc1)Nc1ccc([N+](=O)[O-])cc1`, the growth in assay [1] is 94.7%; in [3] it was 105%; in assay [10] it was 97%; in assay [4], 105%; in [5], 103%; in assay [6] it was 88.5%. The growth in assay [7] is 106%; in assay [8], 107%; in [9], 112%.
Regarding `CCCCNC(=O)Oc1ccc(/C(=C(\C)c2ccc(OC)cc2)c2ccc(OCCN3CCCCC3)cc2)cc1`, the growth in assay [1] is 68.4%; in assay [3] it was 87.6%; in assay [10], 69.1%; in assay [4] it was 34.6%; in assay [5], 47.2%; in assay [6], 74%. The figures for the growth in assay [7], in assay [8] and in assay [9] were 47.5%, 17.1% and -7.56% (active), respectively.
For `CCN1CCN(c2nc(NNC(=O)c3cccc(OC)c3)nc(N3CCN(C(c4ccccc4)c4ccccc4)CC3)n2)CC1`, the growth in assay [1] was 78.5%; in assay [3], 89.7%; in [10], 87.1%; in assay [4] it was -9.84% (active); in assay [5], 42.8%; in assay [6], 97%. Further, the growth in [7] was 65.3%; in assay [8], 72.8%; in [9], -31.6% (active).
